Screening data (PubChem)
The entries come from a sample that favours hits as a whole.
C diff HTS: blocks growth of Clostridium difficile. Clostridium difficile clinical isolate growth, OD600, 24 h; active compounds read low. growth activity, negative = inhibition, % at 16 µg/mL (by protocol). hit rate 0.25% among 86,000. AID 1259249;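 active means mean growth activity at or below -80% and every replicate also at or below -80%; inconclusive means mean at or below -80% but some replicate above -80%; inactive means mean growth activity above -80%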;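 further: 0% = DMSO wells and -100% = levofloxacin 16 µg/mL wells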
T cruzi growth-1: blocks T. cruzi growth in NIH3T3 culture; T. cruzi beta-gal in NIH3T3, GalScreen luminescence, 90 h; inhibition, % at 8.34 µM; hit rate 5.9% among 77,000;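 active means mean inhibition above about 93%, with at least 55% of replicates each passing it, limit read from the data, passing the limit was not always enough; inconclusive means only one of those two conditions holds; inactive means neither condition holds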
T cruzi growth-2: inhibitors of T. cruzi proliferation; inhibition, % at 8.35 µM; hit rate 72% among 5,600; T. cruzi beta-gal in NIH3T3, GalScreen luminescence, 90 h; shares compounds with T cruzi growth-1; AID 651739;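 active means mean replicate inhibition above about 95% and at least 55% of replicates individually reaching it, limit read from the data; inconclusive means only one of the two criteria is met; inactive means neither criterion is met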
T cruzi growth-3: Trypanosoma cruzi proliferation inhibition. shares compounds with T cruzi growth-1. T. cruzi beta-gal in NIH3T3, GalScreen luminescence, 90 h. inhibition, % at 2.09 µM. hit rate 21% among 5,600;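 active means mean inhibition above about 95%, with at least 55% of replicates also reaching it, limit read from the data; inconclusive means meets just one of the two conditions; inactive means meets neither condition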;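 further: plate controls were neutral control median for no effect and positive control median for full effect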
3T3 cytotox: NIH/3T3 (mouse) viability loss. hit rate 14% among 5,600. AID 651742. NIH/3T3 viability, CellTiter-Glo ATP luminescence, 90 h. shares compounds with T cruzi growth-1. cytotoxicity (signal decrease), % at 8.35 µM;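 active means mean signal decrease across replicates above about 35% based on untreated-well scatter, with enough replicates individually passing, limit read from the data; inconclusive means no rule stated though some were filed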;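 further: 0% = median of neutral control wells and 100% = median of positive control wells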
NIH3T3 tox 2: kills mouse NIH/3T3 fibroblasts. hit rate 56% among 5,600. NIH/3T3 viability, CellTiter-Glo ATP luminescence, 90 h. shares compounds with T cruzi growth-1. inhibition, % at 24.9 µM;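 active means mean loss of cell viability signal at or above a set limit, and enough replicates individually reaching it; inconclusive means meets only the mean limit or only the replicate share; inactive means meets neither condition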;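 further: 0% = median of neutral control wells and 100% = median of positive control wells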
Starred values were filed as active, the others as inactive; u = inconclusive; x = not tested or not shown.

SMILES	C diff HTS	T cruzi growth-1	T cruzi growth-2	T cruzi growth-3	3T3 cytotox	NIH3T3 tox 2
O=C(C[C@H]1CC[C@H]2[C@@H](COC[C@H](O)CN2S(=O)(=O)c2cccc(Cl)c2)O1)Nc1ccc(-c2ccccc2)cc1	2.0	89.7	x	x	x	x
COc1ccc(S(=O)(=O)Nc2ccc3c(c2)C(=O)N([C@H](C)CO)C[C@@H](C)[C@H](CN(C)S(=O)(=O)c2ccc(F)cc2)OCCCC[C@H](C)O3)cc1	0.7	71.5	x	x	x	x
COc1ccc(CN(C)C[C@@H]2Oc3ccc(NS(=O)(=O)c4ccc(F)cc4)cc3CC(=O)N([C@@H](C)CO)C[C@H]2C)cc1	-9.9	85.9	x	x	x	x
C[C@@H]1CCCCO[C@@H](CN(C)S(=O)(=O)c2ccc(Cl)cc2)[C@@H](C)CN([C@@H](C)CO)C(=O)c2cc(NS(=O)(=O)c3ccc(Cl)cc3)ccc2O1	4.2	78.7	x	x	x	x
CN(C)C(=O)C[C@H]1CC[C@H]2[C@H](COc3ccc(NC(=O)C4CC4)cc3C(=O)N2C)O1	-0.5	14.7	x	x	x	x
C[C@@H]1CCCCO[C@H](CN(C)C(=O)CCCN(C)C)[C@@H](C)CN([C@@H](C)CO)C(=O)c2cc(NC(=O)Nc3ccc(F)cc3)ccc2O1	0.3	-15.7	x	x	x	x
N#C[C@@H]1[C@@H](c2ccc(C#CC3CC3)cc2)[C@H](CO)N1C(=O)c1cccc(F)c1	9.3	97.4*	105.2*	110.0*	20.4	12.3
CC(C)NC(=O)N(C)C[C@@H]1Oc2cc(-c3ccncc3)ccc2S(=O)(=O)N([C@@H](C)CO)C[C@@H]1C	2.2	102.7*	83.9	52.6	6.2	22.7
C[C@H](CO)N1C[C@H](C)[C@H](CN(C)Cc2ccncc2)Oc2cc(C3=CCCCC3)ccc2S1(=O)=O	12.0	116.0*	98.1*	83.7	57.8*	82.7*
O=C(C[C@@H]1C[C@H]2c3cc(NS(=O)(=O)c4ccccc4)ccc3O[C@H]2[C@H](CO)O1)NC1CCCCC1	x	-20.7	x	x	x	x
CC(C)NC(=O)Nc1ccc2c(c1)C(=O)N([C@H](C)CO)C[C@@H](C)[C@@H](CN(C)Cc1ccc3c(c1)OCO3)OCCCC[C@@H](C)O2	1.5	-3.4	x	x	x	x
COc1ccc(C#Cc2ccc([C@H]3[C@H](CO)N4CCCCN(C(=O)Nc5cccc(F)c5)C[C@@H]34)cc2)cc1	-78.7	72.4	x	x	x	x
Cc1ccc(S(=O)(=O)Nc2ccc3c(c2)C(=O)N([C@H](C)CO)C[C@H](C)[C@H](CN(C)Cc2ccc4c(c2)OCO4)OCCCC[C@H](C)O3)cc1	9.5	62.5	x	x	x	x
C[C@H](CO)N1C[C@H](C)[C@H](CN(C)Cc2ccc3c(c2)OCO3)OCCCC[C@H](C)Oc2ccc(NC(=O)Nc3cccc4ccccc34)cc2C1=O	x	106.9*	104.0*	96.9*	22.5	45.0*
CCCC(=O)N1CCC2(CC1)CN(C(=O)COC)[C@H](CO)c1c2c2ccc(OC)cc2n1C	-1.3	x	x	x	x	x
COc1ccc(S(=O)(=O)N(C)C[C@@H]2OCCCC[C@@H](C)Oc3ccc(NS(=O)(=O)c4ccc(F)cc4)cc3C(=O)N([C@@H](C)CO)C[C@H]2C)cc1	7.1	100.9*	103.1*	64.6	-31.4	-6.0
COc1ccc(NC(=O)N(C)C[C@H]2OCCCC[C@H](C)Oc3ccc(NC(=O)Nc4ccc(F)cc4)cc3C(=O)N([C@@H](C)CO)C[C@H]2C)cc1	-3.5	-23.4	x	x	x	x
CO[C@@H]1CN(C)C(=O)c2ccc(NC(=O)Nc3cccc(F)c3)cc2OC[C@H](C)NC[C@@H]1C	x	27.4	x	x	x	x
CCCC#Cc1ccc2c(c1)O[C@@H](CN(C)Cc1ccc3c(c1)OCO3)[C@H](C)CN([C@@H](C)CO)S2(=O)=O	14.6	u	97.8*	107.8*	51.3*	103.7*
Cc1ccc(S(=O)(=O)N(C)C[C@@H]2Oc3c(NC(=O)Nc4cccc5ccccc45)cccc3C(=O)N([C@@H](C)CO)C[C@H]2C)cc1	-10.6	109.6*	-8.4	-14.2	-9.1	-8.8
C[C@@H]1CN([C@@H](C)CO)C(=O)Cc2cc(NC(=O)Cn3cnnn3)ccc2O[C@H]1CN(C)Cc1ccncc1	0.7	16.5	x	x	x	x
CCCC#Cc1ccc([C@@H]2[C@H](CO)N3CCCCN(Cc4cncnc4)C[C@@H]23)cc1	-2.4	42.2	x	x	x	x
CCCNC(=O)N1[C@H](CO)[C@@H](c2ccccc2)[C@@H]1CNC(=O)c1ccccc1	-0.9	74.5	x	x	x	x
